Test results reported in PubChem BioAssay AID686978 (National Center for Advancing Translational Sciences (NCATS), 2013).
The campaign covered roughly 420,000 compounds. About 64,000 (15%) were called active. Not shown: some 27% with an inconclusive outcome. Calls follow the shape of the dose curve; as a rule, active = well fitted inhibition curve with a large enough effect; inconclusive = small, poorly fitted or top-dose-only effect; inactive = flat fitted curve, though single readings scatter. Not all results are given here.

Assay: qHTS for Inhibitors of human tyrosyl-DNA phosphodiesterase 1 (TDP1): qHTS in cells in absence of CPT; also: nearly all actives have a fitted effect of over 55% in size
Settings: DT40 Tdp1-/- hTDP1 cells, no CPT, ATP luminescence, 48 h; activity change, negative = growth inhibition: at 46.2 µM (top of the series)
Outline: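 Growth kinetics read by CellTiter-Glo luminescence after ≥48 hr at 37 °C. Cells: DT40 Tdp1-/- stably carrying human TDP1, 400 per well, compound exposure in the absence of CPT (DMSO vehicle).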
% is scaled to controls: 0 for no effect and ±100 for the full control effect; potency is read from the fitted curve at half-maximal effect.

| SMILES | Potency | activity change, negative = growth inhibition |
| --- | --- | --- |
| CC1(C)CC(N(Cc2ccccc2)C(=O)Cc2ccccc2)CCO1 (configuration not stated) |  | -15.1% (inactive) |
| COc1cc(OC)cc(C(=O)NCC(=O)OCC(=O)NC(C)CCc2ccccc2)c1 (configuration not stated) |  | 6.49% (inactive) |
| Cn1cc(/C=C/C(=O)N2CCCC(C(=O)c3ccc(C(F)(F)F)cc3)C2)cn1 (configuration not stated) |  | -27.1% (inactive) |
| Cc1cccc(NC(=O)c2nnn(-c3cccc(C(F)(F)F)c3)c2N)c1 |  | -4.86% (inactive) |
| CCOc1ccc(N(Cc2ccccc2)C(=O)c2nc(SCC)ncc2Cl)cc1 | 6.51 µM (active) |  |
| COc1ccc(N2CCN(C(C)=C3C(=O)c4ccccc4C3=O)CC2)cc1 |  | 1.97% (inactive) |
| CCN(C(=O)CSc1nnc2ccccn12)C1CCS(=O)(=O)C1 (configuration not stated) |  | 6.51% (inactive) |
| CSCCC(NC(=O)COc1ccccc1)C(=O)Nc1ccc(C)cc1 (configuration not stated) |  | -28.3% (inactive) |
| CC(C)C(NC(=O)C1CCC(C(C)(C)C)CC1)C(=O)NCCCN1CCCCC1 (configuration not stated) |  | -16.1% (inactive) |
| O=C(CN1CCc2ccccc21)NC(c1ccccc1)c1ccccc1 |  | -15.6% (inactive) |
| COC(=O)Nc1ncc(CN2CCCCC2)s1 |  | -9.35% (inactive) |
| Cc1ccc(S(=O)(=O)N2CCN(C(=O)COC(=O)CNC(=O)c3ccc(C(C)(C)C)cc3)CC2)c(C)c1 |  | 6.77% (inactive) |
| CC1(C(=O)NS(=O)(=O)c2ccccc2)CCN1C(=O)c1ccccc1 (configuration not stated) |  | -0.114% (inactive) |
| COc1cc(OC)c(NC(=O)c2c3c(nn2C)-c2ccccc2SC3)cc1Cl | 16.4 µM (active) |  |
| Cc1ccccc1-c1nc(NC(C)C)nc2cc(-c3ccccc3)sc12 | 20.6 µM (active) |  |
| CCc1ccc(NS(=O)(=O)c2ccc3[nH]cc(C(=O)NCCc4cccc(C)c4)c(=O)c3c2)cc1 |  | -25% (inactive) |
| O=C(CSc1nnc(CNC(=O)c2ccccc2)n1-c1ccc(F)cc1)Nc1ccccc1F |  | -10.5% (inactive) |
| CCN1/C(=C/C(=S)Nc2ccccc2)Sc2ccccc21 | 4.11 µM (active) |  |
| O=C(CNC(=O)c1ccccc1Br)NCCSc1ccc(Br)cc1 | 18.4 µM (active) |  |
| O=C(COC(=O)C1CC2C=CC1C2)Nc1ccccc1 (configuration not stated) |  | -6.05% (inactive) |
| Oc1ccc(-c2cccc(-c3ccc(O)cc3)c2)cc1 |  | 6.67% (inactive) |
| CNc1nnc(-c2ccco2)s1 |  | -0.333% (inactive) |
| N=C1C(c2nc3ccccc3[nH]2)=C(O)CN1NC(=O)c1c[nH]c2ccccc12 |  | -18.9% (inactive) |

| SMILES | Potency | activity change, negative = growth inhibition |
| --- | --- | --- |
| O=C(O)c1ccc2c(c1)C(=O)N(c1ccc(/C=C/C(=O)c3ccccc3)cc1)C2=O |  | 12.3% (inactive) |
| Cc1c(Cl)cccc1NC(=O)NCCCN1CCCC1=O |  | 19.6% (inactive) |
| CCOc1ccc(CNCCSc2nnnn2C)cc1 |  | 2.47% (inactive) |
| COc1ccccc1-c1c(C#N)c(N)nc2c1CCC2 |  | -24.4% (inactive) |
| COc1ccccc1C(=O)Nc1ccnn1C1CCN(Cc2cnn(C)c2)CC1 |  | -3.57% (inactive) |
| CCOC(=O)C(C)n1nc(-c2ccccc2)c2ccccc2c1=O (configuration not stated) | 14.6 µM (active) |  |
| Cc1ccc(NC(=O)COc2ccc(/C=N\NC(=O)c3cccnc3)cc2)cc1C |  | -4.49% (inactive) |
| CC(C)=CC1C(C(=O)O)C1(C)C (configuration not stated) |  | -20.2% (inactive) |
| CN=c1scc(-c2cc(OC)ccc2OC)n1/N=C/c1c(C)[nH]c2ccccc12 | 16.4 µM (active) |  |
| CCOC(=O)Nc1ccc2c(c1)N(C(=O)CCCl)c1ccccc1[S@]2=O | 3.66 µM (active) |  |
| COc1cccc(NC(=O)CSc2nnc(-c3cccnc3)o2)c1 |  | -0.853% (inactive) |
| CCOC(=O)N1CCN(c2cc(C)c([N+](=O)[O-])cc2F)CC1 | 16.4 µM (active) |  |
| CNc1nc(Nc2ccc(C)c(Cl)c2)nc(N)c1[N+](=O)[O-] | 6.51 µM (active) |  |
| O=C(O)CCC(=O)NCc1ccc2[nH]c3c(c2c1)CCCC3 |  | -2.01% (inactive) |
| CCn1nnnc1SCC(=O)c1ccc(C)cc1C |  | -14.8% (inactive) |
| CSC1=NN(c2ccccc2)CN(c2ccccc2)N1C |  | -24.6% (inactive) |
| COc1ccc2[nH]c(=O)c(CN(Cc3cccnc3)S(=O)(=O)c3ccccc3F)cc2c1 | 18.4 µM (active) |  |
| CN=C1SC(CC(=O)Nc2ccc(C(=O)O)cc2)C(=O)N1C (configuration not stated) |  | -12% (inactive) |
| Cc1ccc(CNC(=O)CSc2c(C)cnc3c2c(=O)n(C)c(=O)n3C)cc1 |  | -15.4% (inactive) |
| Cc1ccc(NS(=O)(=O)c2c(C)[nH]c(C)c2C(=O)N2CCCCC2)c(C)c1 | inactive |  |
| O=C(NCCO)C(=O)NCC(c1ccc2c(c1)OCO2)N1CCN(c2ccc(F)cc2)CC1 (configuration not stated) |  | -22.3% (inactive) |
| Cc1coc2c1c(C)cc1oc(=O)c(CC(=O)NCC(=O)N[C@H](C(=O)O)C(C)C)c(C)c12 |  | 23.9% (inactive) |
| CC(=O)c1sc(NC(=O)c2cccc3ccccc23)nc1C |  | -15.2% (inactive) |

| SMILES | Potency | activity change, negative = growth inhibition |
| --- | --- | --- |
| O=[N+]([O-])c1ccc(N2CCOCC2)cc1 |  | -11.2% (inactive) |
| COc1nc(OC)nc(N(C)CCO)n1 |  | -10.8% (inactive) |
| CCN(C(=O)COC(=O)CCOc1cccc(C)c1)c1c(N)n(Cc2ccccc2)c(=O)[nH]c1=O | 18.4 µM (active) |  |
| O=C(O)c1ccc(S(=O)(=O)c2ccccc2)s1 |  | -10.8% (inactive) |
| Cc1cc(C)cc(OCC(=O)Nc2nc3ccc([N+](=O)[O-])cc3s2)c1 |  | -24.8% (inactive) |
| COc1ccccc1NS(=O)(=O)N(C)C |  | -6.71% (inactive) |
| CCCCn1c(N)c(N(Cc2ccccc2OC)C(=O)COc2cc(C)ccc2Cl)c(=O)[nH]c1=O |  | 9.31% (inactive) |
| CCCCC(=O)OC1=CN(Cc2ccccc2)S(=O)(=O)c2ccccc21 |  | -25.3% (inactive) |
| COc1ccc(CC(=O)Nc2cc(S(=O)(=O)N3CCCCC3)ccc2N2CCN(C)CC2)cc1 |  | -22% (inactive) |
| Cc1ccc(C=O)cc1Cl |  | -19.2% (inactive) |
| CCOCCCN(C)C1CCN(C(=O)c2oc3ccccc3c2NC(=O)Cc2cccc([N+](=O)[O-])c2)CC1 |  | -13.7% (inactive) |
| COc1cc(C2C3C(=O)N(c4ccccc4)C(=O)C3ON2c2ccccc2)ccc1O (configuration not stated) |  | -5.92% (inactive) |
| O=C1CSC(c2cccc(F)c2)N1c1ccccc1F (configuration not stated) |  | -21% (inactive) |
| CCn1c(SCC(=O)Nc2cccc(F)c2)nnc1-c1cc2cc(Br)ccc2o1 |  | -17.3% (inactive) |
| CN(C(=O)c1ccccc1)c1nccnc1C#N |  | -11.8% (inactive) |
| O=C(Nc1c2c(nn1-c1ccccc1)CS(=O)(=O)C2)C1CCCC1 |  | -18.2% (inactive) |
| CCN1CN(Cc2ccccc2)CNC1=S |  | -1.84% (inactive) |
| Oc1ccc(N=Cc2sc3ccccc3c2Cl)cc1 | 10.3 µM (active) |  |
| COc1ccc(-c2cc(=O)oc3cc(OCC(=O)N[C@@H](Cc4c[nH]c5ccccc45)C(=O)O)ccc23)cc1 |  | 0.178% (inactive) |
| Cc1cccc(C)c1NC(=O)CN(C)C(=O)CCC(=O)c1ccccc1 |  | 6.97% (inactive) |
| Cc1cccc(OCC(O)CN2CCN(CCN3C(=O)c4cccc5cccc(c45)C3=O)CC2)c1C (configuration not stated) | 25.9 µM (active) |  |
